From PMC4336329 (PLoS ONE, 2015)
In all, about 310,000 compounds went through this assay and about 14,000 (4.5%) showed an effect of 50% or more. The effect is printed as a negative number. The sample holds strong results, similar compounds and a random draw of the others, so the mix is not that of the screen.

Target: human ether-à-go-go-related gene (hERG) potassium channel (human, UniProt Q12809)
Experiment: primary screen, population patch clamp on CHO cells stably expressing hERG; higher = less effect of the substance
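Note: peak tail current of the secondary pulse compared with the same well before compound.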

Sequence of human ether-à-go-go-related gene (hERG) potassium channel (Q12809 whole entry, looked up): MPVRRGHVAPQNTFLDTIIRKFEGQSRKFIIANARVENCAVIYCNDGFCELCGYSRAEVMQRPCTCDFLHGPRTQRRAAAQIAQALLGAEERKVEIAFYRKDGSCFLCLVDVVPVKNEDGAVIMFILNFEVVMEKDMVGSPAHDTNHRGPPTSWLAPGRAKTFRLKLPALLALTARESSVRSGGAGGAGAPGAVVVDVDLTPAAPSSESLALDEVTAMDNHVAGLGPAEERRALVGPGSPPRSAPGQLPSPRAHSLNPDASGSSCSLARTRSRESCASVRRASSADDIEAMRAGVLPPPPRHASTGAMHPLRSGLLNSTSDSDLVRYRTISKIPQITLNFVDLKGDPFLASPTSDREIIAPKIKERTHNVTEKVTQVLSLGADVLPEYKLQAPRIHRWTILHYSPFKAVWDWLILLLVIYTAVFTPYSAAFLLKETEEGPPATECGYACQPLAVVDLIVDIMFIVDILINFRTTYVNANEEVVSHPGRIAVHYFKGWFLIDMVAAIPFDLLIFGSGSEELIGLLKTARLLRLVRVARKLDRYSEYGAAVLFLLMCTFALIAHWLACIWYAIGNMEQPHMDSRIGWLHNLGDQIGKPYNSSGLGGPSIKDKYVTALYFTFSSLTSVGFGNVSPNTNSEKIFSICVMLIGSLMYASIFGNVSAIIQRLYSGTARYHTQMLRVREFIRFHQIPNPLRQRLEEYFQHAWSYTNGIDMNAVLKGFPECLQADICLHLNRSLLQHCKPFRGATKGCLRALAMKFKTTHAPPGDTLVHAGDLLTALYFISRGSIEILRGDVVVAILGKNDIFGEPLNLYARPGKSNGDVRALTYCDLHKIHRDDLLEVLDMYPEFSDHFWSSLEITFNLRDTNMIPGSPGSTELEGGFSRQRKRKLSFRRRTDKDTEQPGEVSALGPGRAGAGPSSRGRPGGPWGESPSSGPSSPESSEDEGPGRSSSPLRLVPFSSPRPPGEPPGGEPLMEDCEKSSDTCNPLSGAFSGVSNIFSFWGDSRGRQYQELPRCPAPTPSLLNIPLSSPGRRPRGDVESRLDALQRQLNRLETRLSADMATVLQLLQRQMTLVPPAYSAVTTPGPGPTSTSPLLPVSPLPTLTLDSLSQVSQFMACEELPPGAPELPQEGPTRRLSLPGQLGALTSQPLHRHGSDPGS

Structure (SMILES)	hERG current change (%, negative = inhibition) at 10uM [%]
CCOC(=O)c1ccc(NC(=O)c2cccc3c2C(=O)N(CC2CCCO2)C3)cc1 (stereo not shown)	-2.27
O=C(c1cccc(NS(=O)(=O)c2ccc(F)c(F)c2)c1)N1CCN(Cc2ccccc2)CC1	-26.8
CN1CCc2c(sc(NC(=O)C3CCN(S(=O)(=O)c4cccs4)CC3)c2C(N)=O)C1.Cl	-30.8
COc1ccc(-c2nc(Cn3c(SCc4ccc(F)cc4)nc4ccncc43)c(C)o2)cc1OC	-55.6
Cc1c(CC(=O)N2CCN(C(=O)C3COc4ccccc4O3)CC2)c(=O)oc2cc(O)cc(O)c12 (stereo not shown)	24.8
OCC[C@@H]1C[C@@H](O)[C@H](O)[C@@]2(CCCO2)O1	6.76
Cc1cc(C(=O)CS(=O)(=O)c2ccc(Cl)cc2)cc(C)c1O	16.6
O=C(NCc1ccc(F)cc1)c1cccnc1C(=O)O	13.5
CCNC(=O)Nn1c(-c2ccccc2)nc2ccccc2c1=O	22.9
O=[N+]([O-])c1ccc2c3n([n+]([O-])c2c1)CCN=C3c1ccc(Cl)cc1	-29.6
O=C(Nc1cc(-c2nc3ncccc3o2)ccc1Cl)c1ccc2c(c1)OCO2	10.2
COCC1CCN(C(=O)C2CCN(c3nc(-c4ccccc4)nc4c3CCC4)CC2)C1 (stereo not shown)	-76.5
CC(=O)N1CC2(C)CN(C(C)=O)CC(C)(C1)C2	23.8
Br.Cn1c(=N)n(CC(=O)c2ccc(Br)cc2)c2ccccc21	-41
O=C(N/N=C/c1ccc(OC(=O)c2ccc3c(c2)OCO3)cc1)c1cncc(Br)c1	10.8
CCCN1CCC(=O)N(CCSc2ccc(OC)cc2)CC1	-45.4
CCc1ccc(-c2cc(C)no2)cc1S(=O)(=O)NCc1ccccc1OC	-15.8
COc1ccc(-c2cc(C(=O)N3CCN(c4ncccn4)CC3)c3ccccc3n2)cc1	-33.4
CCN1CCN(Cc2cccc(Oc3ccccc3)c2)CC1	-35.9
NC(=O)CC(NC(=O)c1cccc(Br)c1)c1ccc(NCC2CC2)c([N+](=O)[O-])c1 (stereo not shown)	-65.4
COc1ccc(N2CCN(C(CNS(=O)(=O)c3cccs3)c3cccnc3)CC2)cc1 (stereo not shown)	-72.5
CC(C)(C)NCc1ccccc1OCc1cccs1.Cl	6.17
COc1ccc(-c2csc(N(Cc3ccco3)C(=O)c3cccs3)n2)cc1	-3.17

Structure (SMILES)	hERG current change (%, negative = inhibition) at 10uM [%]
O=C(CSCc1ccc(F)cc1)NCc1ccc(F)cc1	-24.7
Cc1ccn2c(CNC(C)c3cn(C)nc3C)c(C(=O)N3CCCCCC3)nc2c1 (stereo not shown)	0.193
COc1ccc(C(=O)Nc2ccnn2C2CCN(Cc3cn(C)nc3C)CC2)cc1	17.1
Cc1nc2ccc(S(=O)(=O)NCC(=O)N3CCc4ccccc4C3)cc2s1	0.862
N#Cc1ccc(CSc2nnc(-c3ccccn3)n2-c2ccc(Cl)cc2)cc1	-51.8
COc1ccc(/C=C/c2nc(-c3ccccc3O)n(-c3ccccc3)n2)cc1	-2.17
Cc1cccc(Nc2ncnc(N)n2)c1	15.6
Cc1cccc(OCC(=O)Nc2ccccc2N2CCN(C)CC2)c1	-51.2
COc1cccc(NC(=O)[C@H](Cc2ccccc2)NC(=O)[C@@H]2Cc3ccccc3CN2)c1	-2.99
COC(=O)c1ccc(C(=S)N2CCCCC2)cc1	8.89
O=C(NCCO)c1nc(C(=O)c2ccccc2)c2ccccc2n1	15.9
CN(CC(=O)NC1CCN(Cc2ccccc2)CC1)S(=O)(=O)c1ccc(Cl)s1	-67.9
O=C1CC(N2CCC(c3nc4ccccc4o3)CC2)C(=O)N1Cc1cccs1 (stereo not shown)	-30.9
COC(=O)[C@@]12CCCN1[C@H](c1ccc(-c3ccccc3)cc1)[C@H]1C(=O)N(C)C(=O)[C@H]12.O=C(O)C(F)(F)F	-14.2
O=C(Nc1ccc(/C=C/c2nc3ccccc3o2)cc1)c1cccc(C(F)(F)F)c1	0.151
O=C1CCc2cc(OCCCCc3nnnn3C3CCCCC3)ccc2N1	-64.1
O=C1CN(C(=O)c2cccc(F)c2)C(c2ccc(F)cc2)c2cc(F)ccc2N1 (stereo not shown)	-15.4
O=C(CN1CCN(c2ccccc2F)CC1)NCc1ccccc1	-0.288
CCC1Oc2ccc(C)cc2N(CC(=O)N2CCCC2)C1=O (stereo not shown)	23.2
CCn1c(=O)cc(OCC(=O)Nc2ccccc2C#N)c2ccccc21	6.06
Cc1cccc2c(N)c3c(nc12)N(C)CC3.O=C(O)C(=O)O	-23.1
C/C=C(\C)CN1CCCC(CO)(Cc2ccccc2)C1 (stereo not shown)	10.4
CC1(C)CC2CC(C)(CN2S(=O)(=O)c2cccc(C(=O)OCC(N)=O)c2)C1 (stereo not shown)	-7.62
